# Most compounds without a hit are left out; they make up all but 2.2% or so of the library.
# Nrf2 activator – activates Nrf2 signaling; 410,000 tested, 0.31% active; Potency, µM (top dose mostly 46.1 µM), without a hit: at the highest dose activation, usual class: activators; AREc32 ARE-luciferase reporter (MCF7-derived line), luminescence, 24 h; AID 624171; note: % of control where 0% means no effect; nearly all actives have a fitted effect of over 65% in size
#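 Steps: seed AREc32_Fluc cells (1000/well, 5% FBS OPTI-MEM); incubate overnight at 37 deg C; add 23 nL compound; incubate 24 hr; add Steady-Glo; hold 30 min RT; read luminescence.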
# Nrf2 inh – Nrf2 pathway inhibition; A549 ARE-Fluc reporter, luciferase luminescence, 18-24 h; Potency, µM (titrated, usually from 46 µM), for the others: at the top dose activity change, negative = inhibition, most hits filed as inhibitors; 360,000 tested, 2.1% active; note: % is set by controls: 0 for no effect and ±100 for the full control effect; nearly all actives have a fitted effect of over 60% in size
#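 Nrf2 activity is the BugLite luminescence, read 15 min after reagent at room temperature, following CellTiter-Fluor cytotoxicity readout (30 min, 37C). Compound titrations were applied for 18-24 h to 5000 A549 ARE_Fluc cells/well in 5% FBS OPTI-MEM.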
# Pin1 inhibitor – human Pin1 inhibition; Q13526; Pin1 FP peptide displacement, HiFluor488, 10 min; Potency, µM (series often up to 115 µM), without a hit: at the top dose activity, negative = inhibition, hits mostly inhibitors; 390,000 tested, 0.009% active; AID 504891; active = well fitted inhibition curve with a large enough effect in the polarisation, with a control signal flat, not every such curve was filed as active; inconclusive = small, poorly fitted or top-dose-only effect, or effect the other way, or a change in a side signal; inactive = no such curve, though single readings can be large or run the other way; the % refers to the polarisation; note: % is set by controls: 0 for no effect and ±100 for the full control effect
# Target sequence (Q13526 whole entry, looked up): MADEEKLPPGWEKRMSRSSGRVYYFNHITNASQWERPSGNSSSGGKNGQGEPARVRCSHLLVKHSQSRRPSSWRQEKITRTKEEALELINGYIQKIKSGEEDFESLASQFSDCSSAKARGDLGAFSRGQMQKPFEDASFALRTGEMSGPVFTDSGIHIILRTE
# A549 tox – counter-screen for Nrf2 inhibitors: cytotoxicity in A549 cells. Potency, µM (titrated, usually from 46 µM), for the others: at the highest dose activity change, negative = cytotoxicity, actives largely listed as inhibitors. 390,000 tested, 0.16% active. A549 ARE-Fluc cells, CellTiter-Fluor viability, 18-24 h. AID 504648; note: % is set by controls: 0 for no effect and ±100 for the full control effect
#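 Cytotoxicity counterscreen: CellTiter-Fluor fluorescence was measured in A549 ARE_Fluc cells after 18-24 h of compound exposure in a concentration series. The subsequent BugLite luminescent read reports ARE-luciferase activity.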
# Numbers without * were called inactive; u = inconclusive; x = no result shown; [ ] = remark or other dose. Unless noted, calls come from the whole dose curve; as a rule, active = well fitted curve in the direction sought with a large enough effect; inconclusive = small, poorly fitted or top-dose-only effect, or another doubt; inactive = no such curve, though single readings can be large; an effect the other way counts as inactive or inconclusive. Potency is the fitted concentration of half-maximal effect.
SMILES,Nrf2 activator,Nrf2 inh,Pin1 inhibitor,A549 tox
Fc1ccccc1/C=C1\CCCC2=C1NC(=S)NC2c1ccccc1F (stereo not drawn),3%,8.2µM*,-1%,-13%
O=C1OC(/C(=C\Nc2ccc(F)cc2F)[N+](=O)[O-])c2ccccc21 (stereo not drawn),u,u,x,-22%
O=C(Nc1nc(-c2ccc(S(=O)(=O)N3CCCCCC3)cc2)cs1)c1cccs1,3%,6.5µM*,u,-11%
CCc1c(C)nc2c(-c3ccccc3)c(C)[nH]n2c1=O,5%,-8%,8%,-2%
COc1ccc(CC2C(=O)NC(C)C(=O)N(C)C3Cc4ccc(cc4)Oc4cc(ccc4O)CC(C(=O)NC(C)C(=O)NC(C)C(=O)N2C)N(C)C3=O)cc1 (stereo not drawn),-2%,1.6µM*,-7%,2.3µM*
O=C(NCCc1ccccc1)c1ccc(Cl)c(S(=O)(=O)N2CCCC2)c1,0%,u,0%,-6%
O=C1c2ccccc2C(=O)c2cc(S(=O)(=O)Nc3cccc4cccnc34)ccc21,x,5.2µM*,-5%,-19%
COc1ccc(C(=O)N(Cc2cc(OC)c(OC)c(OC)c2)c2ccccn2)cc1,1%,u,2%,-2%
CCn1c(=O)cc(SCC(=O)Nc2cc(OC)c(OC)c(OC)c2)c2ccccc21,5%,u,-8%,-12%
Cc1ccc(N=c2oc3cc(O)ccc3cc2C(N)=O)cc1,0%,21µM*,u,2%
Cn1c(NCC2CCCCC2)nc2cc(-c3ccsc3)sc2c1=O,2µM*,x,x,x
C/C(=N\NC(=O)c1nnn(-c2nonc2N)c1CN(C)c1ccccc1)c1ccccc1O,-1%,8.2µM*,50%,-18%
COc1ccc(-c2oc3ncn(CCN4CCOCC4)c(=N)c3c2-c2ccc(OC)cc2)cc1,0%,16µM*,-2%,-23%
COc1cc(/C=C/c2sc3ccccc3[n+]2CCCS(=O)(=O)[O-])ccc1O,0%,u,u,12µM*
O=C(c1ccccc1O)N(Cc1ccco1)Cc1cccs1,x,u,-16%,4%
O=[N+]([O-])c1ccccc1N/N=C/c1c[nH]c2ccccc12,3.5µM*,u,-5%,-27%
O=C(COc1ccccc1)NNc1c2ccccc2nc2ccccc12,-1%,x,-2%,u
Fc1ccc(N2CCN(c3nc4ccccc4c4nc(-c5cccnc5)nn34)CC2)cc1,-1%,-7%,-1%,-15%
CCCCOC(=O)c1ccc(NC(=O)CSc2nc3c(c(=O)[nH]2)CCCC3)cc1,-1%,-22%,3%,-1%
COc1ccc(CCNc2ncnc3nc[nH]c23)cc1,x,15µM*,-3%,-1%
Cc1cccc(-n2ncc3c2CCCC3NC(=O)Cc2c(C)noc2C)c1C (stereo not drawn),-1%,8.2µM*,3%,-9%
COC(=O)/C=C/c1ccc2c(c1)S(=O)(=O)N(Cc1ccc(OC)cc1)[C@H]2CC(=O)OC,18µM*,9%,23%,-5%
COc1cccc(CN(C)C(=O)c2cc(S(=O)(=O)NCc3ccccc3)ccc2C)c1OC,0%,-9%,-4%,-3%
CCc1cc2c(NCc3ccco3)ncnc2s1,3.5µM*,u,2%,7%
COc1ccc(N(C)C(=O)c2cc3c(s2)-c2c(C)cccc2OC3)c(OC)c1,4%,21µM*,-6%,15%
SMILES,Nrf2 activator,Nrf2 inh,Pin1 inhibitor,A549 tox
Cc1ccccc1OCc1nc2c3cnn(-c4cccc(F)c4)c3ncn2n1,0%,9%,-1%,-2%
O=C(CN1CCN(c2ncc(C(F)(F)F)cc2Cl)CC1)NCCNc1ncc(C(F)(F)F)cc1Cl,0%,15µM*,-10%,u
Brc1ccc(-c2nc3ccccc3s2)s1,11µM*,u,5%,5%
O=C(c1ccc(S(=O)(=O)NCc2ccco2)cc1)N1CCCC1,0%,-5%,1%,1%
Fc1ccccc1CNC(=S)NC1CCCCC1,0%,-19%,0%,-2%
COc1cc2c(C(=O)N3CCN(c4ccc(C)cc4)C(C)C3)cn(CC(C)C)c(=O)c2cc1OC (stereo not drawn),6%,-1%[9.27 µM],-8%,-16%

# Screening results: PubChem BioAssay, National Center for Advancing Translational Sciences (NCATS)
